# From the supplement of paper PMC6555819
# What was measured:
# Assay in all cases: PBM binding z-score (relative to random genomic background probes); higher = stronger binding; sequences stand for … in GC…GCGATTGACAGCGTAGAATGAAGG
# [1] = test system: FXR:RXRa (NR concentration 270 nM, RXRa partner concentration 90 nM)
# Outline: (§1)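 Binding z-scores take random background probes as their reference. They come from custom Agilent 4×180K protein-binding microarrays incubated 1 h with ligand-free nuclear receptor dimers, with antibodies against each partner (one per run) detecting binding. Scanned fluorescence was regression-normalized.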
# [2] = test system: LXRa:RXRa (NR concentration 270 nM, RXRa partner concentration 90 nM)
# Outline: as §1
# [3] = test system: LXRa homodimer (NR concentration 270 nM)
# Outline: as §1
# [4] = test system: LXRb:RXRa (NR concentration 270 nM, RXRa partner concentration 90 nM)
# Outline: as §1
# [5] = test system: LXRb homodimer (NR concentration 270 nM)
# Outline: as §1
# [6] = test system: PPARa:RXRa (NR concentration 270 nM, RXRa partner concentration 90 nM)
# Outline: as §1
# [7] = test system: PPARg:RXRa (NR concentration 180 nM, RXRa partner concentration 90 nM)
# Outline: as §1
# [8] = test system: PPARg:RXRa 270nM:90nM, anti-RXR (NR concentration 270 nM, RXRa partner concentration 90 nM)
# Outline: as §1
# [9] = test system: PPARg:RXRa 30nM:10nM, anti-RXR (NR concentration 30 nM, RXRa partner concentration 10 nM)
# Outline: as §1
# [10] = test system: PPARg:RXRa 90nM:30nM, anti-RXR (NR concentration 90 nM, RXRa partner concentration 30 nM)
# Outline: as §1
# [11] = test system: PPARg:RXRa DBDmut IVT, anti-RXR (DBD mutation: RXRa K156A/R161A, NR concentration 270 nM, RXRa partner concentration 90 nM)
# Outline: as §1
# [12] = test system: PPARg:RXRa IVT, anti-PPARg (NR concentration 270 nM, RXRa partner concentration 90 nM)
# Outline: as §1
# [13] = test system: PPARg DBDmut:RXRa IVT, anti-PPARg (DBD mutation: PPARg1 K132A/R137A, NR concentration 270 nM, RXRa partner concentration 90 nM)
# Outline: as §1
# [14] = test system: PPARg DBDmut IVT, anti-PPARg (DBD mutation: PPARg1 K132A/R137A, NR concentration 270 nM)
# Outline: as §1
# [15] = test system: PPARg homodimer (NR concentration 180 nM)
# Outline: as §1
# [16] = test system: PXR:RXRa (NR concentration 270 nM, RXRa partner concentration 90 nM)
# Outline: as §1
# [17] = test system: PXR homodimer (NR concentration 270 nM)
# Outline: as §1
# [18] = test system: RARa:RXR (NR concentration 270 nM, RXRa partner concentration 90 nM)
# Outline: as §1
# [19] = test system: RARa homodimer (NR concentration 270 nM)
# Outline: as §1
# [20] = test system: RARb:RXRa (NR concentration 270 nM, RXRa partner concentration 90 nM)
# Outline: as §1
Sequence,PBM binding z-score [1],PBM binding z-score [2],PBM binding z-score [3],PBM binding z-score [4],PBM binding z-score [5],PBM binding z-score [6],PBM binding z-score [7],PBM binding z-score [8],PBM binding z-score [9],PBM binding z-score [10],PBM binding z-score [11],PBM binding z-score [12],PBM binding z-score [13],PBM binding z-score [14],PBM binding z-score [15],PBM binding z-score [16],PBM binding z-score [17],PBM binding z-score [18],PBM binding z-score [19],PBM binding z-score [20]
AGTCAAGGTTCAGGACGAGGTAACGTAAAGCACG,2.68,1.82,0.192,1.05,-0.0826,2.34,1.97,2.16,0.624,1.34,-0.591,0.701,-0.373,0.579,0.61,1.35,0.133,1.95,0.0883,2.38
CCTACTGGGCCATCAGGTCCTTGATATCAACGTT,-0.312,-0.421,-0.282,-0.452,-0.521,0.449,0.742,1.4,-0.0903,0.582,3.89,3.63,0.113,-0.684,0.311,-0.471,-0.404,-0.307,0.115,0.33
CAGCCTAGGTCAGAGCCAGTATAGGAGGAACGTT,1.65,0.992,-0.0153,0.607,-0.514,1.69,0.786,0.566,-0.211,0.234,1.93,1.53,-0.412,-1,0.951,0.261,-0.164,0.723,0.33,3.08
CCTACTGGGCCATTCAGAGGTCATTGAGCATATG,2.93,4.74,6.54,3.65,0.261,4.02,2.49,3.28,1.01,2.38,4,4.21,0.182,-0.178,2.75,4.88,2.54,4.74,0.462,3.14
TCGATTAGTTGATTAGGGCAACCGAAACAGCGGA,-1.31,-0.186,-0.313,0.118,-0.308,0.322,0.147,1.25,2.88,2.19,1.68,1.02,-0.465,0.363,0.609,0.11,-0.141,0.208,0.0713,0.744
CTACCAAGGTGAACAAGGTCGTTGCTTACTATTC,1.51,1.61,0.37,2.11,-0.314,2.55,0.964,1.34,-0.119,0.845,2.88,2.58,0.0347,-0.195,1.15,3.08,1.88,2.64,-0.135,2.23
ATATGTAGGTTAAGGTTCATTCAGGTTGGTTCGC,3.46,3.69,3.61,3.2,0.826,5.83,10.6,9.42,8.81,10.9,7.08,7.48,4.12,3.24,3.29,4.08,5.13,3.48,1.87,2.21
CAAACTAGGTCAAGGTCAGAGTCGGTTTGTGCCA,5.93,4.35,1.98,3.26,0.405,5.7,9.05,7.77,6.36,8.17,8.39,8.85,4.94,5.19,4.13,4.13,1.18,4.4,2.46,5.06
AGTCAAAGTTCACTAGGTAACGGAAGATTCAGCT,4.46,5.19,2.4,3.15,1.03,4.82,6.78,6.56,3.1,5.71,2.88,4.85,0.928,0.734,2.34,4.05,2.12,3.09,1.02,4.71
ATCTCTAGGTAACCAAGTACAGTGAATGCCGAAC,0.125,0.246,0.247,0.353,0.673,0.645,0.752,0.425,0.0273,0.341,3.29,3.07,1.88,1.42,0.713,0.0867,0.597,-0.0145,1.1,0.347
ACTCGGACGACAAAGGTCAGAGCTACGCCAGTGA,3.61,4.04,1.27,3.23,0.325,4.37,4.45,5.09,2.65,4.51,0.324,2.18,0.163,-0.0873,2.37,3.4,-0.377,4.48,0.552,4.17
CGTCCAAGGTCAATGCTAAGTCAGTGAAAGCATT,6.87,4.59,0.722,3.58,0.637,4.73,3.59,4.12,0.983,2.55,2.98,3.34,0.647,-0.584,2.4,3.51,0.823,4.32,0.642,5.01
CCTATTAGTTGACCAAAAGGGCAACCGAAGCTCG,0.908,0.905,0.816,1.02,0.763,1.5,0.545,1.52,0.286,1.18,0.681,1.22,-0.0971,1.05,2.38,1.09,0.687,1.37,1.39,2.51
ATCGAAAGGCCGAAGGTGAGTATACCCACCCGAA,-0.216,-0.00303,-0.202,-0.349,-0.732,0.657,1.25,1.31,0.275,0.738,-0.869,0.122,-0.0521,-0.507,-0.197,-0.245,-0.678,0.273,-0.544,1.04
GCTTGTAGAACAAGGTTAAGAAAGACTAAGCTAA,-0.242,0.558,-0.426,0.502,-0.664,1.6,0.852,1.67,0.36,1.11,1.63,1.06,-0.311,-0.211,0.167,0.293,-0.338,0.612,-0.688,0.679
ATATGTAGGTAAAGGGTCATTCAGGTTGGTTCGC,4.11,4.04,2.46,3.97,1.17,6.53,11.1,9.65,9.28,10.5,7.14,7.26,2.33,1.19,3.33,5.22,2.87,5.04,2.48,3.53
CCTACTGGGCTACGAAAGGTCATTGATTCAGTGA,3.53,6.04,6.54,4.66,0.251,4.28,2.77,4.36,2.08,3.64,3.98,3.65,-0.45,0.321,3.32,5.08,1.74,5.44,0.708,3.88
CCTACTGGGCCTAGGTCATTGATCAGTCAAAGCA,0.983,1.42,0.403,1.31,-0.469,1.77,0.62,1.47,-0.181,1.03,-0.391,1.13,-1.99,-1.42,1.21,0.949,-0.0903,1.57,-0.574,1.94
TCGAGTAGGTTAGTCGGGGCATGCAGCCAACATA,-0.0547,0.104,-0.427,0.0747,-0.894,0.523,0.2,0.809,0.702,0.884,2.41,2.26,0.028,-1.65,-0.293,-0.00662,-0.418,0.207,-0.677,0.512
GCTTGTAGATCAATGTTAAGAAAGACTAAGCTAA,-0.421,-0.43,-0.434,-0.517,-0.377,-0.584,-0.00589,-0.385,-0.425,-0.416,1.38,0.377,-0.235,0.113,-0.551,-0.629,-0.348,-0.432,-0.306,-0.399
TCTATTAGTTGATTGGGGCAACCGAAACAGCGGA,1.22,0.791,0.363,1.23,1.1,1.17,0.235,1.91,3.65,2.85,2.23,1.52,0.999,1.72,0.142,0.811,0.783,1.14,1.31,1.03
GCGACTGGGGCAAAGCAGGTTACCAGAAGGTTGG,0.766,0.129,-0.462,0.0356,-1.38,1.3,1.17,1.42,-0.461,0.594,4.49,3.54,-1.13,-0.78,0.00244,0.34,-0.469,0.321,-0.876,1.1
TCTGCTAGGTCAACGATGGTCATCTAATCTGCTA,3.5,3.34,0.105,2.03,0.0541,3.37,2.78,3.34,2.08,2.79,4.28,4.02,0.183,0.11,0.637,2.1,-0.415,2.56,-0.306,4.09
CCCGACAGGTGAGAAGGTAACTCAGCCTCGATTA,-0.0059,0.3,0.072,0.291,-0.434,0.726,0.396,0.584,-0.2,0.0512,0.828,0.811,-0.905,-0.776,0.497,-0.281,-0.233,-0.0407,0.0144,0.749
CCTCGGAGGACAGAAGGTCAGTGCTGTCCGCTTT,1.08,1.1,-0.0896,0.672,-0.597,1.49,-0.509,0.452,-0.825,-0.242,-0.0749,-0.108,-0.925,-2,1.55,1.18,-0.686,1.65,-0.0741,3.28
ACTATTAGCTGACTTAGGGCAACCGATACGACGC,0.00773,-0.128,0.194,-0.149,0.546,-0.0754,0.886,0.11,-0.102,0.0192,0.43,0.75,1.05,1.38,0.825,-0.173,-0.168,0.142,1.14,0.676
ACATACAGGTGAGTGAAGGTAACTCAGCTGGACG,0.866,0.707,-0.217,-0.161,-0.321,1.21,1.28,0.814,0.519,0.883,2.31,2.03,0.417,0.188,0.393,0.304,-0.247,0.687,-0.0591,0.763
TATCCTAGGTCATGGGCCAGTATACCACGCGAAC,5,5.58,3.83,3.5,1.69,4.57,5.5,5.51,3.05,4.89,4.23,5.29,1.4,1.68,1.22,2.25,0.762,2.93,1.01,4.06
TCTTGTAGAGCAGCAGGTTAAGAAAGCTGGCCAA,-0.000312,-0.0132,-1.04,-0.257,-1.45,0.529,-0.553,1.04,1.29,1.01,1.09,0.666,-0.321,-1.03,-0.986,-0.26,-1.07,-0.139,-0.879,-0.156
